A number with no mark means an inactive call. Calls of active or inactive are those of the source. Cut-off read from the data, not from the text of the source, unless noted: active = inhibition above about 33%; inactive = the rest.
Legend:
[1] = StAR promoter reporter inhibitors, counter-screen for LRH-1 inverse agonist project, cell-based, luminescence, high throughput (AID 651611; in the data active = inhibition above about 28%); conditions: StAR promoter luciferase reporter counterscreen, at 3.6 µM, stronger effect = higher value
[2] = target: Nuclear receptor subfamily 5 group A member 2 (Homo sapiens) (UniProt O00482); assay: NR5A2 activity suppression in reporter cells – cell-based, luminescence, confirmation (AID 651613; in the data active = inhibition above about 42%;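 note: HEK293T cells co-transfected with LRH-1 and StAR promoter luciferase reporter; 0% = vehicle wells and 100% = parental cells lacking receptor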); conditions: cell-based LRH-1 luciferase reporter, inverse agonism; at 3.6 µM; stronger effect = higher value
[3] = target: Steroidogenic factor 1 (Homo sapiens) (UniProt Q13285); assay: inverse agonism at SF1 nuclear receptor – cell-based, luminescence, high throughput, counter-screen for LRH-1 inverse agonist project (AID 651614; in the data active = inhibition above about 44%;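 note: cells cotransfected with StAR promoter reporter and SF1 expression vector; 0% = vehicle on cells with receptor and 100% = vehicle on cells lacking receptor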); conditions: cell-based SF1 luciferase reporter, at 3.6 µM, stronger effect = higher value
[4] = compounds suppressing VP16-driven luciferase signal – cell-based, luminescence, high throughput, counter-screen for LRH-1 inverse agonist project (AID 651615); conditions: Gal4-VP16 luciferase reporter cells, at 3.6 µM, stronger effect = higher value

Sequence of Steroidogenic factor 1 (Homo sapiens) (Q13285 whole entry, looked up, the tested form may be a part): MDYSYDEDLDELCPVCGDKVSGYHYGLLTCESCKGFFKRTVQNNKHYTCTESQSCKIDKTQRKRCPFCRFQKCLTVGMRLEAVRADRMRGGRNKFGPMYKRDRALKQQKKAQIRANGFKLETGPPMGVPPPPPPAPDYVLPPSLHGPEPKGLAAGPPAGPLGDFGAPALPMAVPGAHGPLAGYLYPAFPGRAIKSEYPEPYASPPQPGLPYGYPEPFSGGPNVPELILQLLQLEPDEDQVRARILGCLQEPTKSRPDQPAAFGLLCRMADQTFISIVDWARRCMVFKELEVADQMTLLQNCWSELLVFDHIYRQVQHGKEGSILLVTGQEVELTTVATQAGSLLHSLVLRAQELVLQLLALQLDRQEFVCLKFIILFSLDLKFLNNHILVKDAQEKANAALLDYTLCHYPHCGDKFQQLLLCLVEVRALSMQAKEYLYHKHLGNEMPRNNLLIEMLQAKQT
Sequence of Nuclear receptor subfamily 5 group A member 2 (Homo sapiens) (O00482 whole entry, looked up): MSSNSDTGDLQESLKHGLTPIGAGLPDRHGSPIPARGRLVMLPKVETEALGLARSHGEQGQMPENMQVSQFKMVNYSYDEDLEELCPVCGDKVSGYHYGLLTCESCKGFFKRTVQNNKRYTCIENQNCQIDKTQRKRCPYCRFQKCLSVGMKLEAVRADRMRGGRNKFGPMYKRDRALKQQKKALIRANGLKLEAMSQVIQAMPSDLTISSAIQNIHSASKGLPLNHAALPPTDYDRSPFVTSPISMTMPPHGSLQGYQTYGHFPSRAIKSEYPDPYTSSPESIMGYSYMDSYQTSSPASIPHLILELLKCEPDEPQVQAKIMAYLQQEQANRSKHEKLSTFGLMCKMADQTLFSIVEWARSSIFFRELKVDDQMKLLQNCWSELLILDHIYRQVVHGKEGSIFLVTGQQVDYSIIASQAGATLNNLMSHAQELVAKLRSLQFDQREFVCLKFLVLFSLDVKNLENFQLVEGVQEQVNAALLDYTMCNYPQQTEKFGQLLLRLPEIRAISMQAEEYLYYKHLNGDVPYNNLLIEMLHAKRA

| SMILES | inhibition [1] | inhibition [2] | inhibition [3] | inhibition [4] |
| --- | --- | --- | --- | --- |
| COCc1cccc(-c2csc(C(C)(O)c3cccc(OC)c3)n2)c1 (stereo unspecified) | -0.93% | 45.2% (active) | 29.1% | 11.7% |
| CC12CCC(=O)N1c1c(sc3nc(N4CCOCC4)c4c(c13)CCCC4)C(=O)N2 (stereo unspecified) | 11.1% | 63.7% (active) | 53.7% (active) | -1.67% |
| Cc1c(C)c2ccc(OCC(=O)N3CC[C@@]4(O)CCCC[C@H]4C3)cc2oc1=O | 14.5% | 39% | 25.6% | -3.1% |
| O=C(CSc1n[nH]c(-c2ccccn2)n1)Nc1ccc(Cl)cc1 | 36.3% (active) | 70% (active) | 67.1% (active) | 41.4% (active) |
| COc1ccc(-c2nn(C)c(=O)c3ccccc23)cc1NS(C)(=O)=O | 49.6% (active) | 53.6% (active) | 41.2% | -52.2% |
| COc1ccc(N2CCN(C(=O)CN3C(=O)NC4(CCCCCC4)C3=O)CC2)cc1 | 7.32% | 46.6% (active) | 43.3% (active) | -4.03% |
| COc1ccc(NC(=O)CSc2nnc(Cc3ccccc3)c(=O)n2N)c(OC)c1 | 5.02% | 51% (active) | 54.2% (active) | 5.51% |
| COC(=O)CNc1nc(-c2cccnc2)nc2ccccc12 | 16.8% | 44.6% (active) | 42.2% | -0.85% |
| COc1ccccc1-n1c(SCC(=O)Nc2ccc(F)cc2)nc2c(c1=O)SCC2 | 10.4% | 54.9% (active) | 55.9% (active) | -9% |
